Screening data: PubChem BioAssay, Center for Chemical Genomics, University of Michigan
Dicer inh – inhibitors of human Dicer processing of pre-microRNA; z-score at 25 µM; 47,000 tested, 6% active; cat-ELCCA pre-miR-21 Dicer processing, chemiluminescence; stronger effect = higher value; in the data active means z-score above about 3, passing the limit was not always enough;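 further: plate controls were vehicle for no effect and no enzyme for full effect; higher signal means more uncleaved substrate so more Dicer inhibition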
* = called active by the depositor. Only a selection was taken, and hits are over-represented in it overall.

SMILES	Dicer inh
Nc1ccccc1SCc1nc(/C=C/c2cc(C(F)(F)F)cc(C(F)(F)F)c2)no1	-0.82
CC(C)CNc1ncnc2c1sc1nc3c(cc12)COC(C)(C)C3	0.8
Fc1ccc(C2C3=C(Nc4ncnn42)c2ccccc2OC3c2ccccc2)cc1 (configuration not stated)	-0.36
O=C(Nc1ccccn1)c1cccc(C(=O)Nc2ccccn2)n1	3.5*
CC1=CC(C)(C)Nc2ccc(OC(=O)c3ccc(C)cc3)cc21	1.5
CCOc1cccc(C(c2c[nH]c3ccccc23)c2c[nH]c3ccccc23)c1OC	4*
CCS(=O)(=O)n1nc(-c2ccccc2)nc1N	3.3*
Cn1c(SCC(=O)Nc2ccc(Cl)cc2)nnc1-c1cnccc1C(F)(F)F	-0.75
Nc1ccc2nc(CCc3nc4ccc(N)cc4s3)sc2c1	0.66
COc1ccc(-c2cnc(NCc3cc(Cl)ccc3O)n2C)cc1	1.3
CCOC(=O)c1c(NC(=O)Oc2ccccc2)sc2c1CCC2	-0.88
CCOC(=O)c1cnc2ccc(OCC)cc2c1Cl	0.45
COc1ccc(-c2cc(=O)c3cc(F)ccc3o2)cc1	-0.94
COc1ccc(-c2n(C)c3ccccc3[n+]2C)cc1	-0.71
CCSC1=C(C#N)C(=O)NC(c2ccc(OC)c(OC)c2)S1 (configuration not stated)	0.5
OCCCc1nc2ccccc2n1CCCCOc1ccc(Cl)cc1	6.1*
O=C(OCCN1CCOCC1)c1ccco1	0.75
Clc1ccccc1OCc1nn2c(COc3ccccc3)nnc2s1	0.15
Fc1ccc2c(c1)-c1oncc1CS2	-0.97
Cc1c(C)c(C)c(C(=O)c2ccc(Cl)cc2)c(C)c1C	0.14
O=c1cc(-c2ccc(O)c(O)c2)oc2cc(O)cc(O)c12	12*
O=C1NCCN1CCN1C(=O)c2ccccc2NC1c1cccs1 (configuration not stated)	-0.26
CCOc1ccc(C2C(C(=O)OC)=C(C)NC3=C2C(=O)CC(c2ccc(OC)c(OC)c2)C3)cc1 (configuration not stated)	3.2*
Cc1cc(C)c2c(c1)-c1cc(C)nn1C(c1ccc(N3CCOCC3)cc1)N2 (configuration not stated)	-1.6
O=C(Nc1ccc(OC(F)(F)F)cc1)c1c(-c2ccccc2)nnc2ccccc12	29*
SMILES	Dicer inh
Cc1nc(COc2ccccc2)[nH]c(=O)c1Cl	0.66
Cc1sc(NC2=NS(=O)(=O)c3ccccc32)nc1-c1ccc(Cl)cc1	3.6*
c1ccc(-n2ncc3c(N4CCN(c5ccccn5)CC4)ncnc32)cc1	13
COc1ccc2nc(C)cc(N3CCOCC3)c2c1	-0.9
CCOc1c(Nc2cccc(OC)c2)c(=O)c1=O	-0.58
COc1ccc(CC2CCC(=NOC(=O)C3CCCCC3)CC2)cc1 (configuration not stated)	-0.14
CN(C)c1ccc(C2N[C@@H](C(=O)O)C(C)(C)S2)cc1 (some centres not stated)	0.59
Cc1nc(-c2cc(C#N)c(Oc3ccc(C(F)(F)F)cc3)nc2C)cs1	-0.8
CS/C(NCc1cccnc1)=C(/C#N)S(=O)(=O)c1ccc(Cl)cc1	0.43
Cc1cc(C)c(NC2=NC(CO)(CO)CS2)c(C)c1	0.29
CCN(CC)c1ccc(C2C(C#N)=C(C)NC3=C2C(=O)CCC3)cc1 (configuration not stated)	-0.42
CCOC(=O)/C(=C(/C)Nc1ccc(F)cc1)C1CC(=O)N(c2ccc(F)cc2)C1=O (configuration not stated)	0.24
Cc1ccc2c(c1)C1C=CCC1C(c1ccccc1Cl)N2 (configuration not stated)	4.1*
O=C(c1nn2c(c1Cl)NC(c1ccc(F)cc1)CC2C(F)(F)F)N1CCCCC1 (configuration not stated)	8.8
Cc1onc(-c2ccccc2)c1NC(=O)N(CCC#N)C(C)C	-0.23
O=C1NS(=O)(=O)c2ccc(Cl)cc2Sc2ccccc21	0.03
COc1ccc(OCc2nc(-c3cccnc3)no2)cc1	-0.28
Cc1cccc(N(C)C(=O)c2cnccc2C(F)(F)F)c1C	-1.6
CCCCN1C(=O)C(O)(CC(=O)c2ccc(C)s2)c2cc(Br)ccc21 (configuration not stated)	2.3
COc1ccc(C(=O)Cn2c3ccccc3n3nc(-c4ccco4)nc23)cc1	1.4
N#C/C(=N\OC(=O)c1ccc(C(F)(F)F)cc1)S(=O)(=O)c1cccs1	5.5*
CC(C)(C)C(=O)/C(C#N)=C/c1ccc(C(F)(F)F)cc1	3.2*
N#Cc1nc(COc2cccc(Cl)c2)oc1NCc1cccnc1	3.8*
CC(C)N(Cc1ccccc1)C(=O)Nc1ccc(C(C)(C)C)cc1	-0.81
CCOC(=O)CSc1n[nH]c(=O)n1-c1ccccc1	-1.3
SMILES	Dicer inh
Cn1nccc1C(=O)Nc1ccc(Cl)cc1	-1.8
O=C(c1ccc(CS(=O)(=O)c2ccc(C(F)(F)F)cn2)o1)N1CCOCC1	0.51
Cc1ccc(C(=O)CSc2n[nH]c(-c3ccco3)n2)c(C)c1	-0.59
CC1(C)CC(=O)c2cnc(NC(=O)CSc3ccc(Cl)cc3)nc2C1	2
Cc1ccc(S(=O)(=O)NCc2ccc3c(c2)OCO3)cc1C	0.26
Cc1cc(C)nc(-n2ncc3c2CCCC3=O)n1	-1.3
COc1cc(C(=O)O)c(NC(C)=O)c(OC)c1OC	-1.4
CC(Nc1n[nH]c(=O)[nH]c1=O)C(=O)O (configuration not stated)	1.8
O=S(=O)(c1ccccc1)n1nc(-c2ccc(Cl)cc2)nc1NCc1ccco1	2.4
Cc1ccc(CNCCNCC(C)O)s1 (configuration not stated)	0
O=C(Cc1ccc(Cl)cc1)c1ccc(O)cc1O	4.1*
Cc1cccc(-c2nnc(SCC(=O)O)o2)c1	-1.5
S=C(Nc1ccccc1Cl)N1CCCc2ccccc21	3.8*
COc1ccc(OC)c(NC(=O)C2C3CCC(O3)C2C(=O)O)c1 (configuration not stated)	0.96
O=C(c1ccc(N2C(=O)C3CC=C(Cl)CC3C2=O)cc1)N1CCOCC1 (configuration not stated)	4.5*
CCOC(CN(c1ccc(F)cc1)S(=O)(=O)c1ccc(F)cc1F)OCC	-2.1
COC(=O)c1ccc(C2C(C(=O)OCc3ccc(OC)cc3)=C(C)NC3=C2C(=O)CC(C)(C)C3)cc1 (configuration not stated)	0.18
CCOc1cc(O)c(-c2n[nH]c(C)c2Oc2ccccc2)cc1CC	2.4
